We go through 58 compounds from ChEMBL document CHEMBL3988442, “University of Dundee, Small-Polar-MMV Screening Library” (2021).

The whole screen tested about 53,000 compounds, of which about 900 (1.7%) showed an effect of 50% or more. What follows is part of a selection rich in strong results, with near analogues and random picks from the rest.

In the assay the test system is Mycobacterium tuberculosis. Nature of the assay: Cornell - Phenotypic assay to identify agents that inhibit growth of Mycobacterium tuberculosis. It counts as functional. On the set-up: scale not given: direction of the effect not stated beside the values. The note with it: 10 mM as filed; unlikely as a test dose.
On to `CC(=O)NC1CCN(C(=O)Nc2cccc(C(F)(F)F)c2)CC1`, for which the “Percent Effect” value was 20.69%.
As to `Cc1cccnc1CN(C)C(C(=O)O)c1ccc(-n2cccn2)cc1` (stereo not drawn), the “Percent Effect” value is recorded as 103.2%.
On to `O=C(COc1ccccc1)N1CCCC1c1ccc[nH]1` (stereo not drawn), for which the “Percent Effect” value was 85.82%.
For `O=C(CN1CCC2(CC1)NC(=O)c1cc(Br)ccc1N2)NC1CC1`, the “Percent Effect” value is -67.58%.
On to `Cc1ncc2c(n1)CN(CC(=O)Nc1cccnc1)CC2`, for which the “Percent Effect” value was found to be -17.74%.
With `CCCc1cc(=O)[nH]c(-n2nc(-c3cccs3)cc2N)n1`, the “Percent Effect” value was found to be 94.38%.
To `NC1(CN2CCCCC2)CCCCC1` belongs -23.07%; to `OC[C@H]1CCCN1c1nccc(-c2c[nH]nc2C2CCCCC2)n1`, 4.191%; to `CCN1CCCN(S(=O)(=O)c2cnc3onc(C)c3c2)CC1`, 44.95%.
Turning to `CCCn1nccc1C(=O)Nc1ncc(C)s1`, the “Percent Effect” value is 29.79%.
On to `Cc1cnn(CC2CCCN2C(=O)c2cccc(S(C)(=O)=O)c2)c1` (stereo not drawn), for which the “Percent Effect” value was found to be 1.06%.
As for `Cc1ccc(CSc2nc(N)cc(NCC(=O)N3CCNCC3)n2)cc1`, the “Percent Effect” value is on record as -47.88%.
For `O=S(=O)(Nc1cnc(N2CCCC2)nc1)c1ccc(F)cc1F` the value was -10.3%; for `Cl.O=C(Cn1c(-c2ccco2)cc2cccnc21)N1CCCC1`, 60.37%; for `Cn1nc(COc2cccnc2)c2c1CCN(CC1CC1)C2.O=C(O)C(F)(F)F.O=C(O)C(F)(F)F`, -1.302%.
Regarding `CCC1CN(CCCNS(C)(=O)=O)c2ccccc2O1` (stereo not drawn), the “Percent Effect” value was 99.54%.
For the compound `CCCc1cc(=O)[nH]c(SCc2ccccn2)n1`, the “Percent Effect” value turned out to be -4.123%.
As to `Cc1ccc(CN2CCC3(CC2)C(=O)Nc2ccccc23)s1.O=C(O)C(F)(F)F`, the “Percent Effect” value came out at 18.05%.
Consider `Cn1ccc(-c2cc(C(=O)N3CCC(C(N)=O)CC3)c3ccccn23)n1`, for which the “Percent Effect” value is listed as 11.2%.
For `Cc1nc(CN2CCCN(C(=O)CC(C)n3cccc3)CC2)cs1` (stereo not drawn) the value was 7.748%; for `CN(C)Cc1cnc(C2CN(C(=O)c3ccccc3Cl)CCO2)[nH]1` (stereo not drawn), -0.6177%; for `CCC(C(=O)NCCc1nc(C)cc(C(F)(F)F)n1)n1cccn1` (stereo not drawn), -40.59%.
For `Cc1nn(C)cc1NC(=O)CC1CCN(C(=O)Cc2ccccc2)CC1` the value was -9.652%; for `O=C1CCNc2cc3c(cc2CN1CC1CC1)OCO3`, -9.17%; for `Cc1nonc1NC(=O)CCn1cc(Br)ccc1=O`, 6.093%.
Turning to `Cc1nc(N2CCCOC(Cn3cccn3)C2)c2sccc2n1` (stereo not drawn), the “Percent Effect” value turned out to be 26.84%.
On to `COCCn1ccc(=O)c(OCC(=O)Nc2ccc(Br)cc2)c1C`, for which the “Percent Effect” value was 27.51%.
In the case of `Cc1noc(C)c1CC(=O)N[C@@H]1CC[C@@H](Oc2ccccc2)[C@@H]1O`, the “Percent Effect” value is listed as 21.6%.
With `CCn1cc(S(=O)(=O)NC(CO)Cc2c[nH]c3ccccc23)cn1` (stereo not drawn), the “Percent Effect” value is recorded as -1.971%.
`COCCCNCc1cc(O)c2cc(C)cc(C)c2n1`: the “Percent Effect” value is on record as 3.207%.
As to `COC1CCN(C(=O)Cn2ccc3ccccc32)CC1`, the “Percent Effect” value is on record as 2.586%.
On to `Cc1nc(C)c2c(n1)CCN(Cc1ccco1)CC2`, for which the “Percent Effect” value is -0.9283%.
Take `O=C(NCCc1ccccc1)NCC(O)c1cccs1` (stereo not drawn): the “Percent Effect” value is reported as 16.84%.
For the compound `Fc1cccc(CN2CCC(c3noc(-c4ccccn4)n3)CC2)c1F`, the “Percent Effect” value is given as 10.24%.
Consider `CCN(CC1CCCO1)C(=O)Nc1ccc(OC)c(C)c1` (stereo not drawn), for which the “Percent Effect” value turned out to be 29.95%.
Regarding `Oc1ccc(N(CCc2ccccc2)CCn2cncn2)cc1`, the “Percent Effect” value worked out at 107%.
To `Cn1nnc(NCc2ccc(-c3ccc(Cl)cc3)o2)n1` belongs 60.16%.
Regarding `CC[C@@H]1N(Cc2ccsc2)CCC[C@]12CCC(=O)N2C.O=C(O)C(F)(F)F`, the “Percent Effect” value was 2.508%.
For the compound `O=C(O)C(F)(F)F.O=C(O)C(F)(F)F.c1cnn(CCCO[C@@H]2CC[C@H]3[C@H]2OCCN3CC2CCOCC2)c1`, the “Percent Effect” value is listed as -30.39%.
On to `Cc1ncc(CNC(=O)CCc2cccs2)c(C2CCCN2C)n1` (stereo not drawn), for which the “Percent Effect” value was determined as -2.251%.
Regarding `COc1cc(C)cc(OC)c1C(C(=O)O)N(C)Cc1c(C)nn(C)c1C` (stereo not drawn), the “Percent Effect” value turned out to be 1.527%.
On to `N#Cc1cccc(S(=O)(=O)Nc2c(F)cccc2N2CCCC2)c1`, for which the “Percent Effect” value is 53.51%.
`O=C(Nc1ccccc1)[C@H]1C[C@@H]2CN(Cc3cccnc3)C[C@H]1O2`: the “Percent Effect” value is on record as 15.91%.
Consider `CCOc1ccc(S(=O)(=O)NC(=O)c2c(C)noc2C(C)C)cc1`, for which the “Percent Effect” value is 49.48%.
Turning to `COc1cccc(NC(=O)C(C)Cn2cc(Cl)cn2)c1` (stereo not drawn), the “Percent Effect” value stood at 52.64%.
Turning to `COCC1CN(Cc2ccc(F)cc2)Cc2nn(C)cc21.O=C(O)C(F)(F)F` (stereo not drawn), the “Percent Effect” value is given as 21.43%.
Regarding `CC1CCCN(C(=O)c2ccc(-c3ccco3)o2)C1` (stereo not drawn), the “Percent Effect” value came to 79.8%.
Consider `O=C(CC1CCCC1)N1CCOC(c2nc(-c3ncccn3)no2)C1` (stereo not drawn), for which the “Percent Effect” value was determined as 12.79%.
For `COCC(=O)N(Cc1ccc2cc[nH]c2c1)C1CC1`, the “Percent Effect” value is 57.03%.
For `CCc1c(O)nc(SCC(=O)N(CC)CC)n(C(C)CC)c1=O` (stereo not drawn), the “Percent Effect” value is given as 4.731%.
As for `Cc1nn(C)c(Cl)c1C1CCCN1Cc1noc(C2CC2)n1` (stereo not drawn), the “Percent Effect” value turned out to be -6.241%.
`CCCC(C)(O)c1cc(C(N)=O)no1` (stereo not drawn): the “Percent Effect” value is recorded as 45.9%.
For `CN(C)C(=O)CN1CCN(c2cc(N3CCCC3CO)ncn2)CC1` (stereo not drawn), the “Percent Effect” value is on record as 1.672%.
To `CC(=O)N[C@@H]1CN(Cc2cccs2)C[C@H]1c1ccc(C)o1` belongs 10.2%.
For `CCc1nnc2n1CCN(C(=O)CN(C)C1CC1)C2` the value was -12.51%; for `CCCNC(=O)C(C)N1CCC(C(=O)Nc2cnn(CC)c2)CC1` (stereo not drawn), -1.052%.
To `Cc1cc(C)cc(C(=O)N2CCN(C(=O)N(C)C)CC2(C)C)c1` belongs 26.69%; to `Cc1cc(CN(C)C(=O)C2CC(=O)N(Cc3cccnc3)C2)on1` (stereo not drawn), 14.11%.
